These results are taken from publication PMC4336329 (PLoS ONE, 2015).

Molecules are shown by their SMILES. Out of some 310,000 compounds screened, about 2,200 (0.71%) showed an effect of 50% or more. The effect is printed as a negative number. The list comes from a sample in which strong results are over-represented; it also holds similar structures and randomly drawn compounds.

For this assay, the target named is human ether-à-go-go-related gene (hERG) potassium channel (human, UniProt Q12809). The assay is described as follows: primary screen, population patch clamp on CHO cells stably expressing hERG; higher = less effect of the substance.
human ether-à-go-go-related gene (hERG) potassium channel, sequence (Q12809 whole entry, looked up): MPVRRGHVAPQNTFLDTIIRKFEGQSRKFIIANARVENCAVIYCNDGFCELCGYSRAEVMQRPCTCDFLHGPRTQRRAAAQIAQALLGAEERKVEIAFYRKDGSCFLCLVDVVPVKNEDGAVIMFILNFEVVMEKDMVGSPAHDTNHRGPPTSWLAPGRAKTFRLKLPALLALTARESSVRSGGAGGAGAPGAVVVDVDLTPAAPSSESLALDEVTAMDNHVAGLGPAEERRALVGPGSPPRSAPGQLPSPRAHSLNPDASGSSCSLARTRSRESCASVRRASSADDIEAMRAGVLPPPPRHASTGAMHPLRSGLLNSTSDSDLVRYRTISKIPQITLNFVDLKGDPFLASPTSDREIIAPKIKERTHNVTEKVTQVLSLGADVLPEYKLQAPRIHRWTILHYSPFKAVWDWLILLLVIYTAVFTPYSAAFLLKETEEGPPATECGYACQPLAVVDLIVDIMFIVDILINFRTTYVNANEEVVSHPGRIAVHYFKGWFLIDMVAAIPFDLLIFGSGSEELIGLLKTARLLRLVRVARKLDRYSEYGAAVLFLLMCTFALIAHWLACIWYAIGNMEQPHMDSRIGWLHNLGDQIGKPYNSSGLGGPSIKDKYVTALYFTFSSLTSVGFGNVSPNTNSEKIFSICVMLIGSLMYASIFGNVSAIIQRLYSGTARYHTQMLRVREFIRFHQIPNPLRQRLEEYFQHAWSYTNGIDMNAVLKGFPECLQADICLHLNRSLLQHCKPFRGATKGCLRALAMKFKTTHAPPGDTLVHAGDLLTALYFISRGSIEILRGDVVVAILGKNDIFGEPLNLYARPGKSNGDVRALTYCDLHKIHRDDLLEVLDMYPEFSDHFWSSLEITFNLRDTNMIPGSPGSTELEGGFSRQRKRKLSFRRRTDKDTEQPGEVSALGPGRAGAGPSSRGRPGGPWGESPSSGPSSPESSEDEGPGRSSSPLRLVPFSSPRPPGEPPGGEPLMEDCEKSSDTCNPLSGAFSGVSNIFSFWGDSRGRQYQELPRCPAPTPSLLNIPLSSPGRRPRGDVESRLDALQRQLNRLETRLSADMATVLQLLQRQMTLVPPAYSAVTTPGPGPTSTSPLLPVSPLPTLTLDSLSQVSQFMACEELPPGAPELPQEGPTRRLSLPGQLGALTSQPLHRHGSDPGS
For the compound `Cl.OC(COCc1ccc(Cl)cc1)CN1CCc2ccccc2C1` (stereo not drawn), the “hERG current change (%, negative = inhibition) at 1uM” value worked out at -27.3%.

With `Cc1cccc(NC(=O)CNC(=O)COc2ccc(-c3ccc(C#N)cc3)cc2)c1C`, the “hERG current change (%, negative = inhibition) at 1uM” value turned out to be 8.38%.

With `O=C(Oc1ccc(OC(=O)c2ccncc2)cc1)c1ccncc1`, the “hERG current change (%, negative = inhibition) at 1uM” value was 0.316%.

On to `CN(C)C(CNC(C(=O)Nc1ccc([N+](=O)[O-])cc1Br)c1ccccc1)c1ccccc1` (stereo not drawn), for which the “hERG current change (%, negative = inhibition) at 1uM” value amounted to 11.9%.

As to `CCCCCCCNC(=O)C1(CC2CC(c3ccc(Cl)cc3)=NO2)CCN(C(=O)OC(C)(C)C)CC1` (stereo not drawn), the “hERG current change (%, negative = inhibition) at 1uM” value was 18.9%.

Take `N=c1c2c(-c3ccccc3)c(-c3ccccc3)n(Cc3ccco3)c2ncn1CCO`: the “hERG current change (%, negative = inhibition) at 1uM” value is -52.2%.

Consider `CN1CCN(C(=O)/C(=C/c2ccc(F)cc2)NC(=O)c2ccccc2)CC1`, for which the “hERG current change (%, negative = inhibition) at 1uM” value is on record as -80.8%.

For `CCCn1c(SCC(=O)Nc2cccc(F)c2)nc(O)cc1=O`, the “hERG current change (%, negative = inhibition) at 1uM” value is 9.12%.

`O=C(NCCNC(=O)c1cc(OCC(F)(F)F)ccc1OCC(F)(F)F)Nc1ccccc1`: the “hERG current change (%, negative = inhibition) at 1uM” value is on record as -15%.

On to `COc1ccc(O)c(CN2CCN(CCCc3ccccc3)C(CCO)C2)c1` (stereo not drawn), for which the “hERG current change (%, negative = inhibition) at 1uM” value amounted to -21.7%.

As for `COc1ccc(/C=N/NC(=O)c2ccccc2)cc1CN1CCN(c2ccc(F)cc2)CC1`, the “hERG current change (%, negative = inhibition) at 1uM” value is on record as -62.1%.

`Fc1ccc(NC(=S)N2CCN(C/C=C/c3ccccc3)CC2)c(F)c1`: the “hERG current change (%, negative = inhibition) at 1uM” value was 13%.

In the case of `Cc1cccc(NC(=O)Nc2ccc3c(c2)OCO3)n1`, the “hERG current change (%, negative = inhibition) at 1uM” value worked out at 15.6%.

In the case of `c1ccc2c(NCCCN3CCOCC3)c3ccccc3nc2c1`, the “hERG current change (%, negative = inhibition) at 1uM” value is -54.2%.

`C=CCOc1ccccc1CN1CCC(Oc2ccc(C(=O)N3CCCCC3)cc2)CC1`: the “hERG current change (%, negative = inhibition) at 1uM” value was -3.91%.

On to `Cn1c(CN2CCCCC2)nc2cc([N+](=O)[O-])ccc21`, for which the “hERG current change (%, negative = inhibition) at 1uM” value is -2.57%.

Turning to `COc1ccc([C@@H]2[C@@H](C(=O)C(C)(C)C)N3N=Cc4ccccc4[C@@H]3C23C(=O)OC(C)(C)OC3=O)cc1OC`, the “hERG current change (%, negative = inhibition) at 1uM” value is -5.04%.

Take `CC(C)Oc1ccc(Nc2ncnc3ccccc23)cc1.Cl`: the “hERG current change (%, negative = inhibition) at 1uM” value is given as 3.47%.

For the compound `CN(CCNC(=O)C1CCC(=O)N(Cc2cccc(F)c2)C1)CCc1ccccc1` (stereo not drawn), the “hERG current change (%, negative = inhibition) at 1uM” value came to -14.8%.

As to `COc1ccccc1C(=O)Nn1c(C2CCC2)nc2ccccc2c1=O`, the “hERG current change (%, negative = inhibition) at 1uM” value amounted to 4.52%.

`COc1ccc(N2CCN(C(=O)c3nc4nc(C)cc(C)n4n3)CC2)cc1`: the “hERG current change (%, negative = inhibition) at 1uM” value is listed as 7.39%.

`COc1ccc2[nH]c(C(=O)NCCc3ccccc3)cc2c1`: the “hERG current change (%, negative = inhibition) at 1uM” value is on record as 17.2%.

Take `COc1cc(CN2CCN(Cc3ccc4cc(F)ccc4n3)CC2CCO)cc(OC)c1` (stereo not drawn): the “hERG current change (%, negative = inhibition) at 1uM” value was -21.6%.

Regarding `CCC(C)N(C)C(=O)c1cc2ccccc2c(-c2ccccc2Cl)n1` (stereo not drawn), the “hERG current change (%, negative = inhibition) at 1uM” value is -5.29%.

Turning to `CCOC(=O)C1(CCOc2ccccc2)CCN(Cc2ccc(O)cc2)CC1`, the “hERG current change (%, negative = inhibition) at 1uM” value was -84.8%.

Take `CCOc1ccc2nc(N3CCC(C(=O)N4CCN(C(=O)c5ccco5)CC4)CC3)sc2c1`: the “hERG current change (%, negative = inhibition) at 1uM” value is -89.3%.

In the case of `CCC(CC)C(=O)c1c[nH]c(C(=O)NCc2ccncc2)c1`, the “hERG current change (%, negative = inhibition) at 1uM” value was 10%.

On to `O=C(Cn1c(=O)oc2ccccc21)Nc1ccc(Br)cc1`, for which the “hERG current change (%, negative = inhibition) at 1uM” value is 12.5%.

Consider `COc1cc(OC)cc(-c2nc(SCC(=O)Nc3ccccc3F)n[nH]2)c1`, for which the “hERG current change (%, negative = inhibition) at 1uM” value is listed as 11.9%.

As to `Cc1ccccc1CN1CCC(n2nccc2NC(=O)c2cccnc2)CC1`, the “hERG current change (%, negative = inhibition) at 1uM” value was found to be 4.68%.

For the compound `O=C1NC(=O)C(CCc2ccncc2)(Cc2ccc3c(c2)OCO3)C(=O)N1CCc1ccccc1` (stereo not drawn), the “hERG current change (%, negative = inhibition) at 1uM” value is -10.8%.

As to `Cc1ccc(C)c(CN2C(=O)CSc3ccc(C(=O)NCC(C)CN4CCC(C)CC4)cc32)c1` (stereo not drawn), the “hERG current change (%, negative = inhibition) at 1uM” value is -70.4%.

On to `CC(=O)Nc1ccc(S(=O)(=O)NCCC(=O)OCC(=O)c2ccccc2)cc1`, for which the “hERG current change (%, negative = inhibition) at 1uM” value is reported as 6.41%.

As to `COc1ccc(C(=O)C2CCCN(Cc3c(O)cccc3OC)C2)cc1OC` (stereo not drawn), the “hERG current change (%, negative = inhibition) at 1uM” value came to -7.05%.

With `O=c1nc2n(c3ncccc13)CCC2`, the “hERG current change (%, negative = inhibition) at 1uM” value is reported as 16.1%.

`CCn1c(SCC(=O)c2ccc3c(c2)OCCO3)nnc1C(C)C`: the “hERG current change (%, negative = inhibition) at 1uM” value is recorded as 7.74%.

Consider `CCOC(=O)C1(CCc2ccccc2)CCN(C2Cc3ccccc3C2)CC1`, for which the “hERG current change (%, negative = inhibition) at 1uM” value is reported as -18.7%.

With `CC(OC(=O)c1cccc(-n2cnnn2)c1)c1nc2ccccc2c(=O)[nH]1` (stereo not drawn), the “hERG current change (%, negative = inhibition) at 1uM” value is on record as 7.2%.

Consider `COC(=O)c1ccc(/C=N/NC(=O)C2CC(=O)N(c3ccc(F)cc3)C2)cc1` (stereo not drawn), for which the “hERG current change (%, negative = inhibition) at 1uM” value was 16.8%.

For the compound `CN1CCN(CCCN(Cc2ccco2)C(=S)Nc2ccc(Cl)cc2)CC1`, the “hERG current change (%, negative = inhibition) at 1uM” value is recorded as -53.8%.

Consider `CSc1ccc(CNc2ncc(-c3cccc([N+](=O)[O-])c3)n2C)cc1.O=C(O)C(=O)O`, for which the “hERG current change (%, negative = inhibition) at 1uM” value came out at -26.5%.

`O=C(Nc1nccs1)c1nc[nH]c1C(=O)N1CCc2ccccc2C1`: the “hERG current change (%, negative = inhibition) at 1uM” value amounted to 3.14%.

For the compound `COc1ccccc1CCNC(C)CCc1ccc(O)cc1` (stereo not drawn), the “hERG current change (%, negative = inhibition) at 1uM” value is reported as -10.8%.

In the case of `CCc1cc2c(NCCO)ncnc2s1`, the “hERG current change (%, negative = inhibition) at 1uM” value came out at 14.1%.

For the compound `COc1ccc(C(=O)NC2CCCc3ccccc32)cc1OC1CCN(C(C)=O)CC1` (stereo not drawn), the “hERG current change (%, negative = inhibition) at 1uM” value is given as 3.31%.

For the compound `CCn1c(C)[n+](CCOCC[n+]2c(C)n(CC)c3cc(Cl)c(Cl)cc32)c2cc(Cl)c(Cl)cc21.[I-]`, the “hERG current change (%, negative = inhibition) at 1uM” value was 8.45%.

`COc1ccc(-n2c(SCC(=O)NCC3CCCO3)nc3n[nH]c(C)c3c2=N)cc1` (stereo not drawn): the “hERG current change (%, negative = inhibition) at 1uM” value was found to be 7.29%.

In the case of `CSCCC(NC(=O)c1ccco1)C(=O)N1CC=C(c2ccccc2)CC1` (stereo not drawn), the “hERG current change (%, negative = inhibition) at 1uM” value is -1.93%.

For `O=C(NCC(=O)N1CCN(c2cccc(Cl)c2)CC1)c1ccc(Br)o1`, the “hERG current change (%, negative = inhibition) at 1uM” value is recorded as -57.5%.

Turning to `CCCCNC(=O)Cn1cnc2sc(C(=O)OCC)c(C)c2c1=O`, the “hERG current change (%, negative = inhibition) at 1uM” value is listed as 8.3%.

In the case of `COc1ccc(CN2C3CCCC2CC(NC(=O)/C=C/c2ccccc2)C3)cc1` (stereo not drawn), the “hERG current change (%, negative = inhibition) at 1uM” value is -84.2%.

As for `O=C(CN1CCN(CC(=O)Nc2ccccc2Cl)CC1)Nc1ccc(F)c(F)c1`, the “hERG current change (%, negative = inhibition) at 1uM” value is on record as -74%.

For `COc1ccc(CNC(=O)COC(=O)CN2C(=O)C(C)Oc3ccc(C)cc32)cc1` (stereo not drawn), the “hERG current change (%, negative = inhibition) at 1uM” value is listed as 9.75%.

With `Cc1ccc(CS(=O)(=O)Cc2ccc(C(=O)N3CCC4(CC3)OCCO4)o2)cc1`, the “hERG current change (%, negative = inhibition) at 1uM” value is reported as -1.4%.

In the case of `CNC(=O)CSc1nc(-c2ccccc2)c(-c2ccccc2)[nH]1`, the “hERG current change (%, negative = inhibition) at 1uM” value is given as 3.72%.

As for `NC(=O)c1nsc(C(=O)N(c2ccccc2F)C(C(=O)NCc2ccccc2)c2ccc(O)cc2)c1N` (stereo not drawn), the “hERG current change (%, negative = inhibition) at 1uM” value came out at 8.51%.

`CCc1cccc(C)c1NC(=O)CC1Oc2ccc(C)cc2NC1=O` (stereo not drawn): the “hERG current change (%, negative = inhibition) at 1uM” value is 11.9%.
